# Data taken from PubChem BioAssay (NCATS).
# Inconclusive results are not listed. Entries that show only a call come without a potency. Activity calls are given as the source filed them. Calls come from the whole dose curve; as a rule, active = well fitted curve in the direction sought with a large enough effect; inconclusive = small, poorly fitted or top-dose-only effect, or another doubt; inactive = no such curve, though single readings can be large; an effect the other way counts as inactive or inconclusive.
# Key:
# [1] = qHTS to identify inhibitors of the type 1 interferon - major histocompatibility complex class I in skeletal muscle: primary screen against the NCATS LOPAC collection (AID 1347405);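 note: lytic HiBiT luminescence reporting HLA-B protein level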
# Outline: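 Immortalized human C25cl48 myoblasts with HiBiT knocked into endogenous HLA-B*08:01 were stimulated with 4.0 ng/ml IFN-beta and given compounds in a 7-point, 1:4.3 titration from 46 uM final; after 24 hrs, lytic HiBiT luminescence was read.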
# [2] = qHTS to identify inhibitors of the type 1 interferon - major histocompatibility complex class I in skeletal muscle: primary screen against the NCATS Pharmaceutical Collection (AID 1347407);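 note: luminescence of HiBiT knocked into endogenous HLA-B as interferon-induced MHC class I level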
# Outline: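 A qHTS format is used: 8-point, 1:5 compound series with 46 uM top final concentration, applied alongside 4 ng/ml IFN-beta to HLA-B*08:01-HiBiT knock-in myoblasts. Luminescence is measured after 24 h treatment.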
# [3] = molecular target: Nuclear receptor subfamily 1 group I member 3 (Homo sapiens) (UniProt Q14994); assay: qHTS for Constitutive Androstane Receptor (CAR) Antagonist screened against the NCATS CANVASS Library (AID 1347372);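 note: cells stimulated with 50 nM CITCO agonist so inhibition reflects antagonism; series mostly up to about 46 µM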
# Outline: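 HepG2-CYP2B6-hCAR double-stable cells plated, 4hr attach; cpd pin-transferred; CITCO 50 nM final; 24hr 37C/5% CO2; CellTiter-Fluor 1hr (fluorescence), then ONE-Glo luminescence.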
# [4] = molecular target: Nuclear receptor subfamily 1 group I member 3 (Homo sapiens) (UniProt Q14994); assay: qHTS for Constitutive Androstane Receptor (CAR) Agonist screened against the NCATS CANVASS Library (AID 1347373);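 note: every well also contained 1.5 µM PK11195 alongside the test compound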
# Outline: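 HepG2 cells stably expressing hCAR and a CYP2B6-2.2kb luciferase reporter were treated for 24hr at 37C with compounds (11-point qHTS) in the presence of 1.5uM PK11195. Reporter activation was read by ONE-Glo luminescence.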
# [5] = 10-beta competent E. coli microbial cell viability qHTS against the NCATS CANVASS Library (AID 1347376); note: series mostly up to about 46 µM
# Outline: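 10-beta competent E. coli (0.9 OD culture diluted to 0.2 OD) exposed to compounds in an 11-point qHTS series, incubated overnight at 37C, 5% CO2. Viability read as ATP by BacTiter-Glo luminescence after 20 min at room temperature.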
# [6] = qHTS for H2AX Agonists against the NCATS CANVASS Library (AID 1347378);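 note: phospho-H2AX S139 level in CHO-K1 lysates by TR-FRET emission ratio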
# Outline: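 Signal is the 665/620 nm emission ratio from europium cryptate and d2 antibody pair, rising with S139-phosphorylated H2AX. CHO-K1 cells saw test agents for 3 hr at 37C; detection ran 24 hr at room temperature.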
# [7] = qHTS for Inflammasome Signaling Inhibitors: IL-1-beta AlphaLISA screen against the NCATS CANVASS Library (AID 1347379);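 note: human THP-1 cells primed with LPS then triggered with ATP; secreted IL-1B measured as AlphaLISA emission at 615 nm; lower signal means less IL-1B release which is the wanted effect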
# Outline: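 Human THP-1 cells were pretreated 1 hr at 37 °C with compounds (up to 57.5 uM final), then stimulated with LPS (250 ng/mL final) and ATP (1.25 mM final). Secreted IL-1B was read by AlphaLISA after 16 hr.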
# [8] = qHTS for Antimalaria activity screened against the NCATS CANVASS Library (AID 1347380);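 note: Plasmodium falciparum strain Dd2 asexual parasites grown in red blood cells; series mostly up to about 29 µM; nearly all actives have a fitted effect of over 40% in size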
# Outline: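 P. falciparum Dd2-infected RBCs (2.5% hematocrit final, 0.3% parasitemia) in Albumax II RPMI were exposed to compounds in an 11-point qHTS series for 72 h at 37C under 5% O2/5% CO2, then lysed with SYBR Green.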
# [9] = Inflammasome Signaling qHTS Counterscreen: IL-1-beta AlphaLISA counterscreen against the NCATS CANVASS Library (AID 1347381);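 note: cell-free check with purified IL-1β in medium and no THP-1 cells; series mostly up to about 57 µM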
# Outline: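 To flag interference with the AlphaLISA read-out, a known amount of purified IL-1-beta (4 pg) replaced cell supernatant. Detection used anti-IL-1-beta acceptor beads, biotinylated antibody and streptavidin donor beads at room temperature.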
# [10] = Cytotoxicity qHTS for assessment of Hepg2 cells membrane integrity screened against the NCATS CANVASS Library (AID 1347387)
# Outline: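 HepG2 cells (2000/well) attached overnight at 37C, then received compounds in an 11-point series at 0.59 nM - 46 uM final for 5 hr. LDH release was detected fluorometrically (ex 560/em 590 nm) with CytoTox-ONE reagent after 10 min at room temperature.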
# [11] = qHTS assay for small molecule disruptors of mitochondrial membrane potential screened against the NCATS CANVASS Library (AID 1347389); note: series mostly up to about 46 µM; nearly all actives have a fitted effect of over 60% in size
# Outline: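 HepG2 cells (2,000/well) were plated overnight at 37C, exposed to compound for 1 hr at 37C/5% CO2, then loaded with Mito-MPS dye for 30 min. Depolarization was read as a drop in red (590 nm) to green (535 nm) fluorescence ratio.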
# [12] = Secretion counterscreen for inhibitors of the SERCaMP assay screened against the NCATS CANVASS Library (AID 1347390);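 note: light from luciferase secreted into medium read as a measure of general secretion; series mostly up to about 77 µM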
# Outline: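 Natural products are titrated in an 11-point series up to 77 uM onto SH-SY5Y-GLuc STOP cells for 20 h. Secreted reporter activity is measured as coelenterazine-driven luminescence, with Brefeldin A on each plate.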
# [13] = qHTS for activators of Nrf2/ARE signaling pathway screened against the NCATS CANVASS Library (AID 1347391); note: nearly all actives have a fitted effect of over 60% in size
# Outline: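 ARE-bla HepG2 beta-lactamase reporter cells, 2000 cells/well, were preincubated 5 h, then exposed to compounds (11-point series) for 16 h at 37C. CCF4 fluorescence (ex 405, em 460/530 nm) after 2 h at room temperature.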
# [14] = qHTS for activators of dead-cell proteases activity screened against the NCATS CANVASS Library (AID 1347392);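 note: luminescence from protease leaking out of membrane-damaged cells cleaving impermeant substrate; rising signal means more cytotoxicity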
# Outline: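 Compounds are pin-transferred onto attached HepG2 cells, giving 11 final concentrations. After 5 h at 37C, AAF-aminoluciferin reagent is added and luminescence is recorded at room temperature.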
# [15] = qHTS for inhibitors of ER calcium dysfunction: SERCaMP assay screened against the NCATS CANVASS Library (AID 1347393);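 note: series mostly up to about 77 µM; lower secreted reporter signal means inhibitor of ER calcium depletion; nearly all actives have a fitted effect of over 40% in size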
# Outline: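 Thapsigargin-induced ER calcium depletion drives GLuc-SERCaMP secretion from SH-SY5Y cells; compounds given 16 h beforehand were scored by lowered coelenterazine luminescence after 4 h challenge.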
# [16] = Vero-766 cells viability qHTS against the NCATS CANVASS Library: Counterscreen for Zika virus inhibition assay (AID 1347394); note: series mostly up to about 46 µM; nearly all actives have a fitted effect of over 60% in size
# Outline: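 Counterscreen for toxicity: Vero 766 cells exposed 72 h to an 11-point compound series, viability by CellTiter-Glo.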
# [17] = qHTS for inhibitors of Wild type Zika virus screened against the NCATS CANVASS Library (AID 1347396);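 note: ATP luminescence of surviving cells so rescue from viral cell killing; series mostly up to about 46 µM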
# Outline: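 Vero 766 (African green monkey) cells, 1000 per well, attached overnight, then compounds were added in an 11-point series before wild-type Zika virus infection. After 72 h at 37C, cell viability was read as CellTiter Glo luminescence.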
# [18] = Viability qHTS for inhibitors of the SERCaMP assay screened against the NCATS CANVASS Library (AID 1347400); note: series mostly up to about 92 µM; nearly all actives have a fitted effect of over 70% in size
# Outline: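 SH-SY5Y-GLuc SERCaMP MJH297-derived cells (1000 cells/well) were pre-incubated 4 h at 37C, then exposed to compounds for 48 h. Viability was read as CellTiter-Glo luminescence; bortezomib served as positive control.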
# [19] = Redox Reaction Profiling qHTS: Assay Interference Panel against the NCATS CANVASS Library (AID 1347401)
# Outline: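 Cell-free redox surrogate: 5 uM resazurin + 200 uM DTT, 50 mM HEPES pH 7.3/50 mM NaCl; cpds pinned, 11-pt qHTS; Ex525/Em598 read t0 and t=15 min, dark.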
# [20] = qHTS to identify inhibitors of the type 1 interferon - major histocompatibility complex class I in skeletal muscle: primary screen against the NCATS Mechanism Interrogation Plate v5.0 (MIPE) Libary (AID 1347411); note: nearly all actives have a fitted effect of over 65% in size
# Outline: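 Immortalized human C25cl48 myoblasts with HiBit knocked into endogenous HLA-B*08:01 were stimulated with 4.0 ng/ml IFN-beta and exposed to compounds (11-point 1:3 titration, top 46 uM final) for 24 hrs at 37 C; HiBiT lytic luminescence measured.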
# Chain of Nuclear receptor subfamily 1 group I member 3 (Homo sapiens) (Q14994 whole entry, looked up): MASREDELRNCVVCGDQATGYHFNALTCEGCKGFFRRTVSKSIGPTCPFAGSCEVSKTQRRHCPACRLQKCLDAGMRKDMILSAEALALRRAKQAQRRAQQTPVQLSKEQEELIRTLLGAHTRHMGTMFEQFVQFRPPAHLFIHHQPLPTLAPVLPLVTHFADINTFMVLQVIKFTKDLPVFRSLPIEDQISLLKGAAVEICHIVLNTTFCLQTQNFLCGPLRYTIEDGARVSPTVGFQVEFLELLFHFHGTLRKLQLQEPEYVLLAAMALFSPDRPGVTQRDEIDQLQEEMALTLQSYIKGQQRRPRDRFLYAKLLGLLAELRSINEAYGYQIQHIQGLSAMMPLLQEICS
compound,measurement,setting,value
Oc1ccc(O)cc1,outcome,[1],inactive
same,Potency,[2],inactive
CNCCC(Oc1ccccc1C)c1ccccc1 (configuration not stated),outcome,[1],inactive
CC(C)COC(=O)OCN1C(=O)CN(CCN2CC(=O)N(COC(=O)OCC(C)C)C(=O)C2)CC1=O,outcome,[1],inactive
O=C1CCC(c2ccc(-n3ccnc3)cc2)=NN1,outcome,[1],inactive
CN=C(NC#N)Nc1ccc(C2=NNC(=O)CC2C)cc1 (configuration not stated),Potency,[2],inactive
CC1(C)O[C@@H]2C[C@H]3[C@@H]4CCC5=CC(=O)CC[C@]5(C)[C@@]4(F)[C@@H](O)C[C@]3(C)[C@]2(C(=O)CCl)O1,Potency,[2],inactive
Cc1cccc(C)c1NC(=O)CN1CCN(CCCC(c2ccc(F)cc2)c2ccc(F)cc2)CC1,Potency,[2],inactive
COC(=O)[C@H]1[C@H]2C[C@H]3c4[nH]c5ccccc5c4CCN3C[C@H]2CC[C@@H]1O,outcome,[1],inactive
NC(=O)CC[C@@H]1NC(=O)[C@H](Cc2ccccc2)NC(=O)[C@H](Cc2ccc(O)cc2)NC(=O)CCSSC[C@@H](C(=O)N2CCC[C@H]2C(=O)N[C@@H](CCCN=C(N)N)C(=O)NCC(N)=O)NC(=O)[C@H](CC(N)=O)NC1=O,Potency,[2],inactive
CN(C)CCOc1ccccc1Cc1ccccc1,Potency,[2],inactive
O=C(CCN1CCC(c2ccccc2)C1)c1ccc2c(c1)OCCO2 (configuration not stated),Potency,[2],inactive
O=C(O)c1cc2cc(Cc3cccnc3)ccc2o1,outcome,[1],inactive
N[C@H](CO)C(=O)O,outcome,[1],inactive
CCOC(=O)c1cccc(N)c1,Potency,[2],inactive
CN1CCC[C@@H]1c1cccnc1,outcome,[3],inactive
same,outcome,[4],inactive
same,outcome,[5],inactive
same,outcome,[6],inactive
same,outcome,[7],inactive
same,outcome,[8],inactive
same,outcome,[9],inactive
same,outcome,[10],inactive
same,outcome,[11],inactive
same,outcome,[12],inactive
same,outcome,[13],inactive
same,outcome,[14],inactive
same,outcome,[15],inactive
same,outcome,[16],inactive
same,outcome,[17],inactive
same,outcome,[18],inactive
same,outcome,[19],inactive
same,Potency,[2],inactive
Nc1cc(Cl)c(NC2=NCCN2)c(Cl)c1,outcome,[1],inactive
CC(C)(C)NC(=O)[C@@H]1CN(Cc2cccnc2)CCN1C[C@@H](O)C[C@@H](Cc1ccccc1)C(=O)N[C@H]1c2ccccc2C[C@H]1O,Potency,[2],inactive
CCCC1O[C@@H]2C[C@H]3[C@@H]4CCC5=CC(=O)C=C[C@]5(C)[C@H]4[C@@H](O)C[C@]3(C)[C@]2(C(=O)CO)O1 (some centres not stated),outcome,[1],inactive
CCCn1c(=O)[nH]c(=O)c2[nH]cnc21,outcome,[1],inactive
N[C@@H](Cc1cnc[nH]1)C(=O)O,outcome,[1],inactive
CC[C@H](C)C(=O)O[C@H]1CCC=C2C=C[C@H](C)[C@H](CC[C@@H]3C[C@@H](O)CC(=O)O3)[C@H]21,outcome,[1],inactive
same,Potency,[20],inactive
CC(CCc1ccccc1)NCC(O)c1ccc(O)c(C(N)=O)c1 (configuration not stated),outcome,[1],inactive
Cc1cc(O)c(C(C)C)cc1Cl,Potency,[2],inactive
CC(=O)OCC(=O)[C@@]1(O)[C@H](C)C[C@H]2[C@@H]3CCC4=CC(=O)C=C[C@]4(C)[C@@]3(F)[C@@H](O)C[C@@]21C,Potency,[2],inactive
CC1(C)CCC(NC(=O)[C@@H](N)CCC(=O)O)CC1,outcome,[1],inactive
OCc1ccccc1O,Potency,[2],inactive
C1CCc2nnnn2CC1,outcome,[1],inactive
CCC(NC(C)C)C(O)c1ccc(O)c(O)c1 (configuration not stated),outcome,[1],inactive
CN1C2CCC1CC(OC(=O)c1c[nH]c3ccccc13)C2 (configuration not stated),outcome,[1],inactive
CC(=O)O[C@H]1C[C@@H]2CC[C@@H]3[C@H](CC[C@@]4(C)[C@H]3C[C@H]([N+]3(C)CCCCC3)[C@@H]4OC(C)=O)[C@@]2(C)C[C@@H]1[N+]1(C)CCCCC1,outcome,[1],inactive
CN(C)CCCOc1nn(Cc2ccccc2)c2ccccc12,Potency,[2],inactive
CCCCCCCCCCCCCCCCCC(=O)OCC(O)CO (configuration not stated),Potency,[2],inactive
C[N+]1(CCCCC[N+]2(C)CCCC2)CCCC1,outcome,[1],inactive
